Source: PubChem BioAssay (Tox21)
Values joined by “and” are separate entries in the source; they are usually repeats but may differ in a detail not shown here. Equal values may be shown once. Inconclusive results are not listed. Some compounds were tested as several samples or in several runs, with calls that do not always agree. Active and inactive are the calls of the source. Unless noted, calls follow the shape of the dose curve; as a rule, active = well fitted curve in the direction sought with a large enough effect in the repeat runs; inconclusive = weak or mixed curves; inactive = no such curve, though single readings can be large; an effect the other way counts as inactive or inconclusive.

Assays:
[1] = qHTS assay to identify small molecule agonists of the vitamin D receptor (VDR) signaling pathway - cell viability counter screen (AID 743224); also: nearly all actives have a fitted effect of over 50% in size; also: potency is read from the fitted curve at half-maximal effect
Summary of the method: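 Compounds were pin-transferred onto VDR-bla cells plated 4 h earlier; following 16 h incubation at 37C, cell viability was quantified by CellTiter-Glo luminescence after 30 min at room temperature.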

[2] = qHTS assay to identify small molecule agonists of the NFkB signaling pathway - cell viability counter screen (AID 1159515; calls by dose curve; also: nearly all actives have a fitted effect of over 55% in size; also: potency is read from the fitted curve at half-maximal effect)
Summary of the method: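 Parallel cytotoxicity counter screen in ME-180 cells carrying an NFkB-response-element beta-lactamase reporter, 2,000 cells/well. Compound exposure lasted 5 hr at 37 C, 5% CO2. Cell viability was quantified by CellTiter-Glo luminescence.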

[3] = qHTS assay to identify small molecule agonists of the endoplasmic reticulum stress response signaling pathway (AID 1159516; active = well fitted activation curve with a large enough effect in the signal ratio in the repeat runs, not every such curve was filed as active; the % refers to the signal ratio)
Summary of the method: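 Using a HeLa line with an ESRE-driven beta-lactamase gene, agonist activity was measured by FRET substrate fluorescence (460 and 530 nm emission) after cells were treated with compounds for 5 hr at 37 C and 5% CO2.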

[4] = qHTS assay to identify small molecule agonists of the endoplasmic reticulum stress response signaling pathway - cell viability counter screen (AID 1159517; calls by dose curve; also: nearly all actives have a fitted effect of over 50% in size; also: potency is read from the fitted curve at half-maximal effect)
Summary of the method: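 Cpd-treated ESRE-bla HeLa (5 hr, 37 C) → LiveBLAzer 2 hr RT → CellTiter-Glo 30 min RT → luminescence.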

[5] = qHTS assay to identify small molecule agonists of the AP-1 signaling pathway (AID 1159526; calls by dose curve)
[6] = target: Retinoic acid receptor RXR-alpha (Homo sapiens) (UniProt P19793); assay: qHTS assay to identify small molecule agonists of the RXR signaling pathway (AID 1159527; calls by dose curve; also: nearly all actives have a fitted effect of over 35% in size)
Summary of the method: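 Agonist mode; 9-cis retinoic acid positive control. HEK 293T UAS-bla reporter cells, 2% charcoal-stripped FBS, 16 hr compound exposure at 37 C/5% CO2. LiveBLAzer B/G FRET substrate 2 hr RT; ex 405, em 460/530 nm.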

[7] = qHTS assay to identify small molecule agonists of the RXR signaling pathway - cell viability counter screen (AID 1159529); also: series mostly up to about 77 µM; nearly all actives have a fitted effect of over 50% in size
Summary of the method: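 Luminescence from CellTiter-Glo (30 min, RT) measured viability in the same wells as the beta-lactamase reporter readout. Cells: GeneBLAzer RXR-alpha HEK 293T, 2% charcoal-stripped FBS. Compound exposure 16 hr, 37 C.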

[8] = qHTS assay to identify small molecule antagonists of the retinoic acid receptor (RAR) signaling pathway (AID 1159552; also: nearly all actives have a fitted effect of over 50% in size)
Summary of the method: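 Luminescence from a RARE luciferase reporter in C3RL4 cells served as read-out. Cells received compounds together with 1 uM final retinol and incubated 6 hr at 37 C before detection reagent was added for 30 min at room temperature.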

[9] = qHTS assay to identify small molecule agonists of the retinoic acid receptor (RAR) signaling pathway (AID 1159553); also: potency is read from the fitted curve at half-maximal effect
Summary of the method: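 Quantitative high-throughput format: the Tox21 10K library was tested on C3RL4 RARE-luciferase cells for 6 hr at 37 C and 5% CO2, with luminescence measured after a 30 min room-temperature reagent step.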

[10] = qHTS assay to identify small molecule antagonists of the vitamin D receptor (VDR) signaling pathway - cell viability counter screen (AID 743225); also: nearly all actives have a fitted effect of over 50% in size
Summary of the method: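 Viability counter screen run in the same wells as the beta-lactamase reporter assay: HEK 293T VDR-UAS-bla cells, 16 h compound exposure at 37C with 3 nM (final) 1-alpha,25-dihydroxyvitamin D3. CellTiter-Glo luminescence, 30 min, room temperature.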

[11] = target: Nuclear receptor ROR-gamma (Homo sapiens) (UniProt P51449); assay: qHTS assay to identify small molecule antagonists of the retinoid-related orphan receptor gamma (ROR-gamma) signaling pathway (AID 1159521; also: nearly all actives have a fitted effect of over 50% in size; also: potency is read from the fitted curve at half-maximal effect)
Summary of the method: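 Luminescence readout (ONE-Glo, 30 min RT) after 16 h doxycycline induction; loss of signal scored as antagonism. CHO cells with TET-inducible RORγ and RORE-LUC reporter; compounds added 2 h before 1 uM final doxycycline.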

[12] = qHTS assay to identify small molecule agonists of the AP-1 signaling pathway - cell viability counter screen (AID 1159525; calls by dose curve; also: nearly all actives have a fitted effect of over 55% in size)
Summary of the method: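 Each titration point was normalised to DMSO and tetra n-octyl ammonium bromide controls. The read was Cell Titer Glo luminescence after 30 min at RT, following 5 h compound exposure of ME-180 AP-1-bla cells at 37 °C.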

[13] = qHTS assay to identify small molecule antagonists of the retinoid acid receptor (RAR) signaling pathway - cell viability counter screen (AID 1159551); also: nearly all actives have a fitted effect of over 35% in size
Summary of the method: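 ATP-based viability, C3RL4 cells, 6 h at 37 C with 1 uM final retinol co-added after compound; luminescence read 30 min post CellTiter-Glo, RT.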

[14] = qHTS assay to identify small molecule antagonists of the estrogen related receptor (ERR) signaling pathway - cell viability counter screen (AID 1224818);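 also: series mostly up to about 46 µM; viability measured after 17.5 h of compound exposure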
Summary of the method: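 Quantitative high-throughput viability counter screen in ERR cells. Compounds (DMSO) incubated 17.5 h at 37 C; read-out was CellTiter-Fluor fluorescence.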

[15] = qHTS assay to identify small molecule antagonists of the estrogen related receptor signaling pathway with the pleiotropic PPARgamma coactivator (PGC) cell viability counter screen (AID 1224822; also: series mostly up to about 46 µM)
Summary of the method: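 Cytotoxicity in the PGC/ERR cell line is assessed with CellTiter-Fluor, read as fluorescence intensity 30 min after reagent addition, following 17.5 h compound treatment at 37 C.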

[16] = qHTS assay to identify small molecule antagonists of the retinoid-related orphan receptor gamma (ROR-gamma) signaling pathway - cell viability counter screen (AID 1159520); also: nearly all actives have a fitted effect of over 50% in size
Summary of the method: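 Tet-on ROR gamma CHO cells (1,000/well) were plated 4 hr, given compounds in DMSO for 2 hr at 37 C, then induced with 1 uM final doxycycline for 16 hr. Viability was read as ATP by CellTiter-Glo luminescence after 30 min.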

[17] = qHTS assay to identify small molecule antagonists of the estrogen related receptor (ERR) signaling pathway (AID 1224819)
Summary of the method: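 ERR reporter cell line (NTP) plated at 2,000 cells/well, settled 6 h at 37C/5% CO2, then exposed to LOPAC compounds for 18 h at 37C. One-Glo luciferase luminescence read after 30 min at room temperature.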

[18] = qHTS assay to identify small molecule agonists of the estrogen related receptor (ERR) signaling pathway (AID 1224820)
Summary of the method: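 After 6 h plating (2,000 cells/well) and 18 h compound treatment at 37 C, ERR cells were lysed with One-Glo and luminescence read after 30 min at room temperature.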

[19] = system: estrogen-related receptor alpha (ERRalpha) with PGC-1alpha coactivator, human; assay: qHTS assay to identify small molecule antagonists of the estrogen related receptor signaling pathway with the pleiotropic PPARgamma coactivator (PGC) (AID 1224821; calls by dose curve)
Summary of the method: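 Luminescence from One-Glo luciferase reagent (30 min, room temperature) measured after 18 h compound treatment at 37 °C. Cells carry the PGC/ERR reporter and were seeded 6 h prior to dosing.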

[20] = qHTS assay to identify small molecule agonists of the estrogen related receptor signaling pathway with the pleiotropic PPARgamma coactivator (PGC) (AID 1224823)
Summary of the method: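 Luminescence from One-Glo reagent (30 min, room temperature) was read after 18 h compound treatment at 37 C of PGC/ERR cells plated 6 h beforehand; compounds delivered in DMSO by pin tool.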

Measured: Potency

Sequence of Retinoic acid receptor RXR-alpha (Homo sapiens) (P19793 whole entry, looked up): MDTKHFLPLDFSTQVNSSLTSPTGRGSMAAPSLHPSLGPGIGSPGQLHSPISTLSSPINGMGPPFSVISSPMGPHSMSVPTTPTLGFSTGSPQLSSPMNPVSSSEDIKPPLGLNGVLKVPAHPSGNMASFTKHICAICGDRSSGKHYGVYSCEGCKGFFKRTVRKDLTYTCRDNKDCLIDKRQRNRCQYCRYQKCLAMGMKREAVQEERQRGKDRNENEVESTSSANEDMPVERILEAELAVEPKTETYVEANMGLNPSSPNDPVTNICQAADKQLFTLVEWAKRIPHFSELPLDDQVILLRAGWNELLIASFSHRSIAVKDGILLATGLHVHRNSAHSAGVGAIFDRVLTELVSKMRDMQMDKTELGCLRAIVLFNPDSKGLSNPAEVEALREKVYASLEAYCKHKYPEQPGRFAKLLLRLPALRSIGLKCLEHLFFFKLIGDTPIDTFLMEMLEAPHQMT

O=S(=O)(O)c1ccc2nc(-c3ccccc3)[nH]c2c1
active: [1] 13.1 µM | [2] 13.1 µM | [4] 46.6 µM
inactive: [3] | [5] | [6] | [7] | [8] | [9]

CC(=O)OCC1=C(C(=O)O)N2C(=O)[C@@H](NC(=O)Cc3cccs3)[C@H]2SC1
inactive: [1] | [10] | [2] | [3] | [4] | [11] | [12] | [5] | [6] | [7] | [13] | [8] | [9] | [14] | [15]

CCCNC(C)C(=O)Nc1ccccc1C (configuration not stated)
inactive: [1] | [10] | [2] | [3] | [4] | [11] | [12] | [5] | [6] | [7] | [13] | [8] | [9] | [14] | [15]

Nc1cc(S(=O)(=O)O)cc2cc(S(=O)(=O)O)cc(O)c12
inactive: [1] | [10] | [2] | [4] | [16] | [12] | [5] | [7] | [13] | [9]
inactive and 30.6 µM (active): [11]

CCN1CCCC1CNC(=O)c1cc(S(=O)(=O)CC)c(N)cc1OC (configuration not stated)
inactive: [1] | [10] | [2] | [3] | [4] | [11] | [12] | [5] | [7] | [13] | [8] | [9] | [14] | [17] | [18] | [19] | [15] | [20]

C/C=C/c1ccc(OCC)c(O)c1
inactive: [1] | [10] | [2] | [3] | [4] | [11] | [12] | [5] | [7] | [13] | [8]
active: [9] 54.5 µM

OCC(CO)N[C@H]1C[C@](O)(CO)[C@@H](O)[C@H](O)[C@H]1O
inactive: [1] | [10] | [2] | [3] | [4] | [11] | [12] | [5] | [7] | [13] | [8] | [9]
